Reference: PubChem BioAssay AID1159580 (chemical genetic matrix, 2015)
Out of some 5,500 compounds screened, about 2,000 (36%) were called active. Roughly 18% stayed inconclusive and do not appear here. No stated cut-off is given here; in the data, active means normalized growth mostly below about 0.91 (no sharp cut-off); inconclusive means no clear call, values can overlap the other calls; inactive means mostly above about 0.92. The list shows a part of the results.

Assay: chemical genetic growth profiling, strain panel (AID 1159580);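 further: tested at 20 µM; growth read once vehicle control cultures reached saturation at 30 °C; 1 = growth at the plate median or of vehicle wells; lower values mean less growth of the strain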
Conditions: growth OD

Measured: normalized growth

O=C(O)c1cc2ccccc2[nH]1
inactive: S. cerevisiae deletion strains, locus YJR075W, strain HOC1, active compounds read low 1.01 | S. cerevisiae deletion strains, locus YKL009W, strain mrt4, active compounds read low 0.991 | S. cerevisiae deletion strains, locus YKL068W, active compounds read low 1 | S. cerevisiae deletion strains, locus YKL085W, strain MDH1 (second series), active compounds read low 1.02 | S. cerevisiae deletion strains, locus YKL085W, strain MDH1, active compounds read low 1.02 | S. cerevisiae deletion strains, locus YKL160W, strain elf1, active compounds read low 0.972 | S. cerevisiae deletion strains, locus YKL190W, strain CNB1, active compounds read low 1 | S. cerevisiae deletion strains, locus YKR001C, strain vps1, active compounds read low 1.02 | S. cerevisiae deletion strains, locus YKR026C, strain gcn3, active compounds read low 0.961 | S. cerevisiae deletion strains, locus YKR091W, strain srl3, active compounds read low 0.98 | S. cerevisiae deletion strains, locus YLL001W, strain dnm1, active compounds read low 0.974 | S. cerevisiae deletion strains, locus YLL026W, active compounds read low 1 | S. cerevisiae deletion strains, locus YLL041C, strain sdh2, active compounds read low 0.989 | S. cerevisiae deletion strains, locus YLR027C, strain aat2, active compounds read low 0.993 | S. cerevisiae deletion strains, locus YLR039C, strain RIC1, active compounds read low 1.01 | S. cerevisiae deletion strains, locus YLR058C, strain SHM2, active compounds read low 1.01 | S. cerevisiae deletion strains, locus YLR102C, strain apc9, active compounds read low 1.02 | S. cerevisiae deletion strains, locus YLR113W, strain HOG1, active compounds read low 0.95 | S. cerevisiae deletion strains, locus YLR221C, strain rsa3, active compounds read low 0.989 | S. cerevisiae deletion strains, locus YLR258W, strain gsy2, active compounds read low 0.989 | S. cerevisiae deletion strains, locus YLR262C, strain YPT6 (second series), active compounds read low 0.991 | S. cerevisiae deletion strains, locus YLR262C, strain YPT6, active compounds read low 1.05 | S. cerevisiae deletion strains, locus YLR268W, strain sec22, active compounds read low 1.01 | S. cerevisiae deletion strains, locus YLR320W, strain mms22, active compounds read low 1.01 | S. cerevisiae deletion strains, locus YLR330W, strain CHS5, active compounds read low 1.01 | S. cerevisiae deletion strains, locus YLR342W, strain FKS1 (second series), active compounds read low 0.993 | S. cerevisiae deletion strains, locus YLR342W, strain FKS1, active compounds read low 0.991 | S. cerevisiae deletion strains, locus YLR357W, strain rsc2, active compounds read low 0.983 | S. cerevisiae deletion strains, locus YLR370C, strain arc18, active compounds read low 0.989 | S. cerevisiae deletion strains, locus YLR371W, strain rom2, active compounds read low 1.01 | S. cerevisiae deletion strains, locus YLR384C, strain iki3, active compounds read low 0.976 | S. cerevisiae deletion strains, locus YLR418C, strain cdc73, active compounds read low 1.01 | S. cerevisiae deletion strains, locus YML016C, strain PPZ1, active compounds read low 1.01 | S. cerevisiae deletion strains, locus YML032C, strain rad52, active compounds read low 1 | S. cerevisiae deletion strains, locus YML120C, strain ndi1, active compounds read low 0.979 | S. cerevisiae deletion strains, locus YML124C, strain tub3, active compounds read low 1.01 | S. cerevisiae deletion strains, locus YMR058W, strain fet3, active compounds read low 0.975 | S. cerevisiae deletion strains, locus YMR078C, strain ctf18, active compounds read low 1.02 | S. cerevisiae deletion strains, locus YMR125W, strain sto1, active compounds read low 0.941 | S. cerevisiae deletion strains, locus YMR129W, active compounds read low 0.987 | S. cerevisiae deletion strains, locus YMR205C, strain PFK2, active compounds read low 1.02 | S. cerevisiae deletion strains, locus YMR223W, strain ubp8, active compounds read low 1.01 | S. cerevisiae deletion strains, locus YMR231W, strain pep5, active compounds read low 1 | S. cerevisiae deletion strains, locus YMR263W, strain SAP30, active compounds read low 1.01 | S. cerevisiae deletion strains, locus YMR307W, strain GAS1, active compounds read low 1.04 | S. cerevisiae deletion strains, locus YNL067W, strain RPL9B, active compounds read low 1.01 | S. cerevisiae deletion strains, locus YNL071W, strain lat1, active compounds read low 0.986 | S. cerevisiae deletion strains, locus YNL128W, strain TEP1, active compounds read low 1 | S. cerevisiae deletion strains, locus YNL153C, strain GIM3, active compounds read low 1.01 | S. cerevisiae deletion strains, locus YNL183C, strain NPR1, active compounds read low 0.915 | S. cerevisiae deletion strains, locus YNL209W, strain ssb2, active compounds read low 0.984 | S. cerevisiae deletion strains, locus YNL233W, strain BNI4, active compounds read low 1 | S. cerevisiae deletion strains, locus YNL248C, strain rpa49, active compounds read low 0.954 | S. cerevisiae deletion strains, locus YNL250W, strain rad50, active compounds read low 1 | S. cerevisiae deletion strains, locus YNL271C, strain bni1, active compounds read low 1.01 | S. cerevisiae deletion strains, locus YNL298W, strain CLA4, active compounds read low 1 | S. cerevisiae deletion strains, locus YNL307C, strain MCK1, active compounds read low 1.02 | S. cerevisiae deletion strains, locus YNL322C, strain KRE1 (second series), active compounds read low 0.979 | S. cerevisiae deletion strains, locus YNL322C, strain KRE1, active compounds read low 1.02 | S. cerevisiae deletion strains, locus YNR049C, strain mso1, active compounds read low 0.983 | S. cerevisiae deletion strains, locus YNR052C, strain pop2, active compounds read low 1.02 | S. cerevisiae deletion strains, locus YOL006C, strain TOP1, active compounds read low 1.04 | S. cerevisiae deletion strains, locus YOL012C, strain htz1 1.07 | S. cerevisiae deletion strains, locus YOL147C, strain pex11, active compounds read low 1.01 | S. cerevisiae deletion strains, locus YOR001W, strain rrp6, active compounds read low 0.963 | S. cerevisiae deletion strains, locus YOR061W, strain CKA2, active compounds read low 1.01 | S. cerevisiae deletion strains, locus YOR069W, strain VPS5, active compounds read low 0.991 | S. cerevisiae deletion strains, locus YOR070C, strain gyp1, active compounds read low 0.999 | S. cerevisiae deletion strains, locus YOR080W, strain dia2, active compounds read low 0.99 | S. cerevisiae deletion strains, locus YOR083W, strain WHI5, active compounds read low 0.967 | S. cerevisiae deletion strains, locus YOR106W, strain vam3, active compounds read low 0.972 | S. cerevisiae deletion strains, locus YOR136W, strain idh2, active compounds read low 1.02 | S. cerevisiae deletion strains, locus YOR144C, strain elg1, active compounds read low 1.02 | S. cerevisiae deletion strains, locus YOR184W, strain ser1, active compounds read low 1 | S. cerevisiae deletion strains, locus YOR231W, strain MKK1, active compounds read low 0.995 | S. cerevisiae deletion strains, locus YOR265W, strain rbl2, active compounds read low 0.991 | S. cerevisiae deletion strains, locus YOR270C, strain vph1, active compounds read low 0.974 | S. cerevisiae deletion strains, locus YOR290C, strain snf2, active compounds read low 0.955 | S. cerevisiae deletion strains, locus YOR316C, strain cot1, active compounds read low 1.02 | S. cerevisiae deletion strains, locus YPL051W, strain arl3, active compounds read low 0.979 | S. cerevisiae deletion strains, locus YPL055C, strain LGE1, active compounds read low 0.998 | S. cerevisiae deletion strains, locus YPL078C, strain atp4, active compounds read low 0.948 | S. cerevisiae deletion strains, locus YPL106C, strain sse1, active compounds read low 0.972 | S. cerevisiae deletion strains, locus YPL240C, strain hsp82, active compounds read low 0.997 | S. cerevisiae deletion strains, locus YPL241C, strain CIN2, active compounds read low 1.06 | S. cerevisiae deletion strains, locus YPL256C, strain CLN2, active compounds read low 1 | S. cerevisiae deletion strains, locus YPR119W, strain clb2, active compounds read low 1 | S. cerevisiae deletion strains, locus YPR141C, strain kar3, active compounds read low 0.996 | S. cerevisiae deletion strains, locus YPR163C, strain tif3, active compounds read low 1.01 | S. cerevisiae deletion strains, locus YPR167C, strain met16, active compounds read low 1.02 | S. cerevisiae deletion strains, strain wtn01, active compounds read low 1.01 | S. cerevisiae strains, strain wild type, active compounds read low 0.994
